From the supplement of paper PMC10849652 come the findings set out here.

Holding throughout (experiment): log2 fold change, soluble protein after heating vs DMSO (PISA); higher = thermal stabilisation; K562 cells, 10 uM, 30 min; active = over 0.2 and 3.5 SD of the protein, either way, in both replicates (recomputed)
Compound in test [1]: CC1=C(C=C(C=C1)NC(=O)C2=CC(=CC=C2)C(C)(C)C#N)NC3=CC4=C(C=C3)N=CN(C4=O)C
In outline:
(§1)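 K562 cells at 2×10^6 cells/mL were given 10 μM compound for 30 min. Aliquots then went through 3 min of heating across 48°C-58°C, were pooled, and were extracted in PBS with 0.5% NP-40 at 4°C, and the supernatant after 21,000xg for 90 min was quantified by TMTpro 16plex LC-MS/MS with channel sums equalised. Thermal stability relative to control samples, from duplicates, is given as log2 fold change.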

Compound in test [2]: CC1=C(C=C(C=C1)NC(=O)C2=CC(=CC=C2)N(C)C)NC(=O)C3=CC=C(C=C3)O
Summed up: as §1

Compound in test [3]: CC1=CC=C(C=C1)SC2=C3C=C(SC3=CN=C2)C(=O)N
In outline:
as §1

Compound in test [4]: CC1=NC(=CC=C1)C2=C(N=C(N2)C(C)(C)C)C3=CC4=NC=CN=C4C=C3
Summed up: as §1

Compound in test [5]: CCCCN(Cc1ccc(C(=O)NO)cc1)C(=O)Nc1ccccc1 [Nexturastat A]
In outline:
as §1

Compound in test [6]: CCCS(=O)(=O)Nc1ccc(F)c(C(=O)c2c[nH]c3ncc(-c4ccc(Cl)cc4)cc23)c1F [vemurafenib]
Summed up:
as §1

Compound in test [7]: CCCS(=O)(=O)Nc1ccc(F)c(C(=O)c2c[nH]c3ncc(Cl)cc23)c1F
In outline: as §1

Compound in test [8]: CCCc1cc(C)[nH]c(=O)c1CNC(=O)c1cc(-c2ccnc(N3CCN(C)CC3)c2)cc2c1cnn2C(C)C
Summed up: as §1

Compound in test [9]: CCN(CC)Cc1ccc2cc(COC(=O)Nc3ccc(C(=O)NO)cc3)ccc2c1 [givinostat]
In outline: as §1

Compound in test [10]: CCN(CCCOc1ccc2c(Nc3cc(CC(=O)Nc4cccc(F)c4)[nH]n3)ncnc2c1)CCOP(=O)(O)O [barasertib]
Summed up:
as §1

About 7,900 targets were measured; listed, in parts, are those with a hit and a random draw of the rest. About 0.6% of all pairs of compound and target were hits. A number with no mark means an inactive call.

UniProt Q12986, sequence (Q12986 whole entry, looked up): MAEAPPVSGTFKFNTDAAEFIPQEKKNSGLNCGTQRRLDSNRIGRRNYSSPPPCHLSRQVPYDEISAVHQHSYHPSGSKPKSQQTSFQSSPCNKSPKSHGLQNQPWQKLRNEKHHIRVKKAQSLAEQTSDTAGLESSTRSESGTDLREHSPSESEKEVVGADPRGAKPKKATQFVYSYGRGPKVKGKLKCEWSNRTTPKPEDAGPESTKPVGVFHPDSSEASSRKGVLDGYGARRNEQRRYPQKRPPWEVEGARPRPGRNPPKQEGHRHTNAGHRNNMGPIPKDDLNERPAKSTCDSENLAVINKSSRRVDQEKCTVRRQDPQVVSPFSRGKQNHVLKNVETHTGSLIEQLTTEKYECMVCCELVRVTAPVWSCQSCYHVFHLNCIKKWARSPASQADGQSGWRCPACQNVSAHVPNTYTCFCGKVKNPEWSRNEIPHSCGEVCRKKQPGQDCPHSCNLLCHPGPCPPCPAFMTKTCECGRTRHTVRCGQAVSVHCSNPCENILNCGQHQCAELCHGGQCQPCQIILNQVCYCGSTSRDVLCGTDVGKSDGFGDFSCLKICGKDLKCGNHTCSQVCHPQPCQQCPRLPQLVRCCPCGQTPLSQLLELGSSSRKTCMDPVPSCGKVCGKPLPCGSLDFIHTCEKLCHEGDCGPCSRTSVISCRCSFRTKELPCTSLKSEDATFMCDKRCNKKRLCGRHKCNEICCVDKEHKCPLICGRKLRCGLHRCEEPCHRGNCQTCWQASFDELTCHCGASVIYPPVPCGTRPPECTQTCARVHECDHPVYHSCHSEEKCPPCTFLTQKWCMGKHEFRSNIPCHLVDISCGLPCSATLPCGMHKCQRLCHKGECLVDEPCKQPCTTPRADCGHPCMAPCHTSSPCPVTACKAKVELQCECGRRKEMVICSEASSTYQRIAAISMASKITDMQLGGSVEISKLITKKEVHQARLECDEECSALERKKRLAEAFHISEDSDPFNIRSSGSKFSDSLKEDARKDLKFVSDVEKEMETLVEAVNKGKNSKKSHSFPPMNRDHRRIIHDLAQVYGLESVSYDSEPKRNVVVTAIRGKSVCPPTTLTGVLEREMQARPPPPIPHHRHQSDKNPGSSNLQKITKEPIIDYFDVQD
UniProt P0C024, sequence (P0C024 whole entry, looked up): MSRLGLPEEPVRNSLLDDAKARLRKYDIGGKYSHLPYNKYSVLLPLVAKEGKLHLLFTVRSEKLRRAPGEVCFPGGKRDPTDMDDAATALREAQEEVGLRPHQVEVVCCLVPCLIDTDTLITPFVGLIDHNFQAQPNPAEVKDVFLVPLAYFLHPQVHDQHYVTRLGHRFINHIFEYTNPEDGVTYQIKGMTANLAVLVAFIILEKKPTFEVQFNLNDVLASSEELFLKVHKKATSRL
UniProt O75607, sequence (O75607 whole entry, looked up): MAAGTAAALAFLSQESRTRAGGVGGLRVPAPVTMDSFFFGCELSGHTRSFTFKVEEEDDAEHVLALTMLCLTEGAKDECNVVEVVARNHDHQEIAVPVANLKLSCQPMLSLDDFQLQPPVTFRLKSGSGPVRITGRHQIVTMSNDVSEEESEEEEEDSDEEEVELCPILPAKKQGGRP
UniProt Q9H3P2, sequence (Q9H3P2 whole entry, looked up): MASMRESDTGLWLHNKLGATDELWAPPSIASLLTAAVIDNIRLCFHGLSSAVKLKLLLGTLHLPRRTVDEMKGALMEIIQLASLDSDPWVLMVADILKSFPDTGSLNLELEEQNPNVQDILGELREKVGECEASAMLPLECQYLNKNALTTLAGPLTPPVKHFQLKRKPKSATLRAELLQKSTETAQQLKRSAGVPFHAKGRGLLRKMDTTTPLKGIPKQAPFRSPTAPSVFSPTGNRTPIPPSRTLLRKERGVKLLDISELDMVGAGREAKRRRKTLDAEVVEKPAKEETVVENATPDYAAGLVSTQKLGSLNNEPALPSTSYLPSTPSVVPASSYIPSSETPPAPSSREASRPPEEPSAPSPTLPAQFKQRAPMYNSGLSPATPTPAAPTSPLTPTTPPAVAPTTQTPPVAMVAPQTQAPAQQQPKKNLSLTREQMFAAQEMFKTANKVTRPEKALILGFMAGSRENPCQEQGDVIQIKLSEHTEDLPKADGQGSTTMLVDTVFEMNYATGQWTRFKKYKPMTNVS
UniProt Q96I59, sequence (Q96I59 whole entry, looked up): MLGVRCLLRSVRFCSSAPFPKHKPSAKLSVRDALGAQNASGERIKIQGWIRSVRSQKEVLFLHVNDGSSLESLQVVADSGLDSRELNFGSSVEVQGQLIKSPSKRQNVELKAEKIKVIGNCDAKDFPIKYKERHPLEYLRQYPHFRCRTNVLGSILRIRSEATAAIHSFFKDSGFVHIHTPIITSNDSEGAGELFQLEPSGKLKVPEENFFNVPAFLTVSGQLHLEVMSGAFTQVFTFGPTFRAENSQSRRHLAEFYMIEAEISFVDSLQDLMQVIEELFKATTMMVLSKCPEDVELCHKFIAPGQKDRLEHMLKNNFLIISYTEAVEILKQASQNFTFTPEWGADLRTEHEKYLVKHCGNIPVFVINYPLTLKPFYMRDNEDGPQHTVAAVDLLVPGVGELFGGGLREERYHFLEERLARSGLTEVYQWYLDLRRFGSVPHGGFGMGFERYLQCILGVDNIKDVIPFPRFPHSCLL
UniProt Q14980, sequence (Q14980 whole entry, looked up): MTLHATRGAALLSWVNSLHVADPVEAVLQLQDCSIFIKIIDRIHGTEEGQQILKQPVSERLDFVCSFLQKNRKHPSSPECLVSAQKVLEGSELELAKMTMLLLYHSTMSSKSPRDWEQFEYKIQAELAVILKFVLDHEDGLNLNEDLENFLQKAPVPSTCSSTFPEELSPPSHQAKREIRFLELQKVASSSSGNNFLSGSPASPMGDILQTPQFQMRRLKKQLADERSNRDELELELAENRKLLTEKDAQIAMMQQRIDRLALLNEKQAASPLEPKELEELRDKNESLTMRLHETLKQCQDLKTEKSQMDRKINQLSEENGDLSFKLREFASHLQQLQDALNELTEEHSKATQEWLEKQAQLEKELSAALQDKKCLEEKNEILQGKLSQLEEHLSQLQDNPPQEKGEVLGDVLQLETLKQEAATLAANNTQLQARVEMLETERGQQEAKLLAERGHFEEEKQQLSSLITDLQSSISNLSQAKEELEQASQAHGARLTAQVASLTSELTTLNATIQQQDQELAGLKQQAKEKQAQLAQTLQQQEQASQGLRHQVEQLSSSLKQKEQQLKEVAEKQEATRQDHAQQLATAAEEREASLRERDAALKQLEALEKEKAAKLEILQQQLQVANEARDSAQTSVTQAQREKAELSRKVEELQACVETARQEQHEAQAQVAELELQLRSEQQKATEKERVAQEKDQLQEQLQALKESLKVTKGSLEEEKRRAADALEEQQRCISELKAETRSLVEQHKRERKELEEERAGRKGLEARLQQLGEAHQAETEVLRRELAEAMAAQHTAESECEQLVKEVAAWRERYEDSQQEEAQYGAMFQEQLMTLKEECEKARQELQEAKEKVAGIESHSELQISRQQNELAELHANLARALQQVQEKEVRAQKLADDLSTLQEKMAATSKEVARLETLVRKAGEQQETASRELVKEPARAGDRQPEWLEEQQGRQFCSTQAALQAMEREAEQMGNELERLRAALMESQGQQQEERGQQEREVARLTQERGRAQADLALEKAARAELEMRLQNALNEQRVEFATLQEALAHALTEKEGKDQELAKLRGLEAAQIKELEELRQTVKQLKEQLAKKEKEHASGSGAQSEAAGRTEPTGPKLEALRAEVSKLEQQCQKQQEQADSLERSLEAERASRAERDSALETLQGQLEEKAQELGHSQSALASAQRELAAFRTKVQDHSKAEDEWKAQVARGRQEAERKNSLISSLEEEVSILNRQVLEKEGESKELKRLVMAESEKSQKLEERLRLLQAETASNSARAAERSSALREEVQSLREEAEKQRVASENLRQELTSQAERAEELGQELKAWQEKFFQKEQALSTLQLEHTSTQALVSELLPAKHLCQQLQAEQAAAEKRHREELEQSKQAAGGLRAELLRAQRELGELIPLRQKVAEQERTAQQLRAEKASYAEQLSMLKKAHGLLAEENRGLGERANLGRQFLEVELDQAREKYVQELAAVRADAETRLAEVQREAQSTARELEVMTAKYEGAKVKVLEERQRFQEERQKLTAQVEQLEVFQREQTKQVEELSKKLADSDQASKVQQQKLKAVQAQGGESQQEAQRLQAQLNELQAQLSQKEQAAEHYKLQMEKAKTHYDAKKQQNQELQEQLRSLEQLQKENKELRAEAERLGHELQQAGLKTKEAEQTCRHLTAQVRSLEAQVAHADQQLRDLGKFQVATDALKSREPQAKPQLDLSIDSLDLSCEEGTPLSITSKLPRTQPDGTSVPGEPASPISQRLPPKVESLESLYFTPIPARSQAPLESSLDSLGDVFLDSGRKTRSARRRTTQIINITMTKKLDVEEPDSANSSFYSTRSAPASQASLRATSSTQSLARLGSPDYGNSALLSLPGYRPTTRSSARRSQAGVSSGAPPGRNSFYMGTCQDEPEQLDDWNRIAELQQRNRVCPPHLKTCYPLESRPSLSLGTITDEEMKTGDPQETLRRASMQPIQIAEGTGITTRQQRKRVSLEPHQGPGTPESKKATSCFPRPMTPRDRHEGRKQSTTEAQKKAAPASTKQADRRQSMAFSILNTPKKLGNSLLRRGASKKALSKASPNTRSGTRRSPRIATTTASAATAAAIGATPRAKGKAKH
UniProt Q9BT67, sequence (Q9BT67 whole entry, looked up): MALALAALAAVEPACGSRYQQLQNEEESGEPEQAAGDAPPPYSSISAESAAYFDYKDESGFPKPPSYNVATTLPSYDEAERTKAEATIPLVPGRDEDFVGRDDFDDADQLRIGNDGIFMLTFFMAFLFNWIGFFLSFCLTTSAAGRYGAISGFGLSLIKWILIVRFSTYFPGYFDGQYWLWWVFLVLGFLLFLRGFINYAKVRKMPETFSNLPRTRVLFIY
UniProt Q9Y605, sequence (Q9Y605 whole entry, looked up): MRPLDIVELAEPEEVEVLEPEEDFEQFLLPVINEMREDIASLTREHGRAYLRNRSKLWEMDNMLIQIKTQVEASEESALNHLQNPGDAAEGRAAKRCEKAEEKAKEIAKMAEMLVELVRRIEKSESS

For NELFA (UniProt Q9H3P2), the log2 fold change in test [1] was -0.02; in test [2] it was -0.124; in [3], 0.011; in test [4], 0.092; in test [5], -0.104; in test [6] it was 0.06. The log2 fold change in test [7] is 0.097; in test [8], 0.024; in [9] it was 0.079; in [10], 0.212.
With NUMA1 (UniProt Q14980), the log2 fold change was 0.03 in [1]; -0.029 in test [2]; -0.009 in test [3]; -0.073 in test [4]; 0.262 in test [5]; 0.02 in [6]. Also, the log2 fold change in test [7] was 0.005; in [8], 0.132; in test [9], 0.092; in test [10], 0.005.
With NFX1 (UniProt Q12986), the log2 fold change in test [1] is -0.113; in test [2] it was 0.051; in test [3] it was -0.082; in test [4], 0.004; in test [5], 0.287; in [6], 0.148. The log2 fold change in test [7] was -0.032; in test [8], 0.17; in test [9], 0; in [10], -0.125.
For the target MRPS15 (UniProt P82914), the log2 fold change in test [1] is 0.04; in test [2], -0.026; in test [3], -0.017; in test [4] it was -0.022; in test [5], 0.058; in test [6], -0.037. Also, the log2 fold change in test [7] was 0.062; in test [8], 0.023; in [9], 0.027; in [10] it was 0.004.
On to NUDT7 (UniProt P0C024), for which the log2 fold change in test [1] was 0.016; in test [2], -0.021; in test [4], 0.197; in [5], 0.014; in [9], 0.017; in [10], 0.666 (active).
Consider MRFAP1 (UniProt Q9Y605), for which the log2 fold change was -0.073 in test [1]; -0.011 in test [2]; 0.101 in [3]; -0.045 in test [4]; -0.148 in test [6]; 0.046 in test [7]. Besides, the results for the log2 fold change in test [8], in test [9] and in [10] were 0.009, 0.017 and 0.036, respectively.
With NOLC1 isoform 2 (UniProt Q14978), the log2 fold change in test [1] is -0.074; in [2] it was -0.004; in test [3] it was -0.082; in [4], -0.051; in [5], 0.018; in [6] it was -0.088. Further, the log2 fold change in test [7] was -0.032; in [8], 0.104; in [9] it was 0.143; in [10], -0.033.
For the target NGLY1 (UniProt Q96IV0), the log2 fold change in [1] is -0.034; in test [2] it was -0.039; in [3] it was 0.052; in test [4], -0.016; in [5], 0.102; in test [6] it was 0.009. Further, the log2 fold change is 0.026 in [7], 0.016 in test [8], 0.036 in test [9] and 0.024 in [10].
On to NMT1 (UniProt P30419), for which the log2 fold change in test [1] is -0.012; in test [2] it was -0.006; in test [3], -0.012; in [4], 0.021; in test [5], -0.036; in test [6] it was -0.013. The log2 fold change in [7] was 0; in test [8], 0.023; in test [9], -0.284 (active); in test [10], -0.015.
With OSTM1 (UniProt Q86WC4), the log2 fold change was -0.051 in [1]; -0.047 in test [2]; 0 in test [3]; 0.056 in test [4]; -0.033 in test [5]; 0.017 in test [6]. The log2 fold change in test [7] is 0.093; in test [8], -0.03; in test [9], 0.146; in test [10] it was -0.023.
As for NARS2 (UniProt Q96I59), the log2 fold change in [1] is -0.016; in test [2], 0.002; in [3] it was -0.011; in test [4] it was 0.019; in [5], -0.071; in test [6], -0.01. For the same target, the log2 fold change in test [7] was 0.038; in test [8], -0.033; in [9] it was -0.076; in [10], 0.002.
As for NPM3 (UniProt O75607), the log2 fold change is 0.003 in [1]; -0.004 in [2]; -0.005 in test [3]; -0.056 in [4]; -0.04 in [6]; 0.041 in [7]. The log2 fold change in test [8] is -0.015; in test [9] it was 0.019; in test [10] it was -0.083.
Consider OPA1 isoform 2 (UniProt O60313), for which the log2 fold change in [1] is 0.01; in [2], -0.064; in test [3], 0.027; in test [4], -0.003; in test [5], -0.018; in test [6], -0.001. Besides, the log2 fold change in test [7] is 0.095; in [8], -0.002; in test [9] it was 0.052; in [10], 0.045.
In the case of NDFIP1 (UniProt Q9BT67), the log2 fold change in [1] was -0.366; in test [2] it was -0.125; in test [4] it was -0.1; in [5] it was 0.048; in test [6], 0.268; in [8] it was -0.15. Besides, the log2 fold change in [9] was -0.046; in test [10], -0.011.
